# Where “and” joins values, the source holds several entries; their conditions need not be identical. Equal values may be shown once. This is part of a sample that, as a whole, favours compounds with a hit. Of some 79,000 tested, about 15% had one in any assay. Values without a mark were called inactive. Calls of active or inactive are those of the source. No stated cut-off is given here; in the data, active means growth inhibition above about 70%; inactive means the rest.
# Test: NCI Yeast Anticancer Drug Screen. Data for the sgs1 strain (AID 173);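 further: 0% = growth of vehicle-only control cultures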
# Details: S. cerevisiae sgs1 mutant, hits give high values
# Protocol: Growth inhibition of yeast strains with defined genetic alterations is measured as a screen for potential anti-cancer activity. Selected strains with alterations in DNA damage repair or cell cycle control were exposed to compounds and growth inhibition was measured relative to vehicle treated controls. The strain used in this assay is sgs1
Compound,growth inhibition (at 1.2 µM) [%],growth inhibition (at 3.7 µM),growth inhibition (at 11.0 µM),growth inhibition (at 33.0 µM),growth inhibition (at 100.0 µM)
Cc1cc2c3ccccc3c3ccccc3c2nn1,-3,-6%,0%,12%,11%
CNC(=O)OCc1c(COC(=O)NC)c2n(c1C)-c1ccc(OC)cc1CCC2,-15,-15%,-16%,95% (active),99% (active)
CNC(=O)OCc1c(COC(=O)NC)c(-c2ccc(Cl)cc2)n2c1CCC2,-11,-28%,-41%,-23%,89% (active)
Oc1ccc(SCc2ccc(NCc3ccccc3)cc2)cc1,-33,-63%,-41%,26%,87% (active)
CCCCCCCCCCCCNC(C)=O,-2,-3%,-3%,-4%,43%
CN(C)CCOC1(Cc2ccc(Cl)cc2Cl)CCC(C(C)(C)C)CC1 (stereo not given),-1,11% and 26%,99% (active),100% (active) and 99% (active),100% (active) and 99% (active)
CCCC/C([O-])=C1/C(=O)N(c2ccccc2)N=C1C.CCCC/C([O-])=C1/C(=O)N(c2ccccc2)N=C1C.[Cu+2],0,-1%,-2%,-1%,-1%
O=C(/C=C/c1cc(Cl)cc(Cl)c1O)c1cccc(O)c1,22,23%,78% (active),98% (active),98% (active)
